M1 PAM parental – nonselective calcium activators in parental CHO-K1 cells, primary screen, counter-screen for M1 PAM project, cell-based, Fluo-8 calcium fluorescence, full deck, 1536-well. AID 602247, 2012. actives 0.02% (n = 360,000). ATP EC20; 0% at ATP EC20, 100% at ATP max. activation, % at 3 µM;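 active = activation above the run cutoff, the mean activation of all test compounds plus 3 SD, cut at about 40% in these data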;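 also: peak over basal fluorescence ratio in a 140 s read after ATP addition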
M1 ag parental – counter-screen for M1 agonists: effect in parental CHO-K1 cells | Fluo-8 calcium fluorescence; scaled to maximal ATP response, vehicle zero | AID 602248, 2012 | activation, % at 3 µM | actives 0.48% (n = 360,000); in the data active = activation above about 15%;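 also: untransfected CHO-K1 host cells lacking M1 receptor as counterscreen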
M1 antag – human M1 muscarinic receptor antagonists, primary screen, CHO-K1 cells, Fluo-8 calcium fluorescence, 1536-well | CHO-K1 hM1, ACh EC80 antagonist | inhibition, % at 3 µM | actives 1.3% (n = 360,000) | AID 588852, 2011;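 active = percent inhibition above its own plate's cutoff, namely the mean of that plate's compound wells plus 3 SD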;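 also: peak over basal fluorescence ratio during 140 s after agonist addition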
Target sequence (P11229 whole entry, looked up): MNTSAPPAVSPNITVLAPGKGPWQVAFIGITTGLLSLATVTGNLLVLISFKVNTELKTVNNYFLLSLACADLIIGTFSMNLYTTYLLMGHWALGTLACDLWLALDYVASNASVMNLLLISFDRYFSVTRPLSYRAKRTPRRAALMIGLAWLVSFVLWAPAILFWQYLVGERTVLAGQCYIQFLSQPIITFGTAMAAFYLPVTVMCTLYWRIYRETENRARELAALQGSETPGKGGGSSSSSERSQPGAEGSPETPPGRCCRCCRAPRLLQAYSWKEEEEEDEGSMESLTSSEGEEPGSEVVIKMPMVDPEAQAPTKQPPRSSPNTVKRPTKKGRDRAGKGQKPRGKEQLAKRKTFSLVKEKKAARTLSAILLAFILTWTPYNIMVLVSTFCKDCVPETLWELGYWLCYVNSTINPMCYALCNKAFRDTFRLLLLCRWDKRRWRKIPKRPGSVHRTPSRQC
CHO-K1 Ca antag – counter-screen for M1 antagonists: effect in parental CHO-K1 cells; inhibition, % at 3 µM; actives 0.6% (n = 360,000); ATP-induced calcium, Fluo-8 fluorescence;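 active = inhibition above a per-plate cutoff, the plate's mean sample inhibition plus 3 SD, cut at about 24% in these data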
CHRM1 agonist – human M1 muscarinic receptor agonists, primary screen, Fluo-8 calcium fluorescence, CHO-K1 cells, HTS | CHO-K1 hM1, agonist mode; 0% DMSO, 100% acetylcholine EC100 | actives 0.33% (n = 360,000) | Muscarinic acetylcholine receptor M1 (Homo sapiens), P11229 | activation, % at 3 µM | AID 588814, 2011;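 active = activation above the run's mean compound activation plus 3 SD, cut at about 16% in these data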;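 also: peak over basal fluorescence ratio within a 140 s kinetic read after compound addition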
M1 PAM – human M1 muscarinic receptor positive allosteric modulators, primary screen, CHO-K1 cells, Fluo-8 calcium fluorescence, 1536-well. Muscarinic acetylcholine receptor M1 (Homo sapiens), P11229. actives 0.088% (n = 360,000). activation, % at 3 µM. CHO-K1 hM1, ACh EC20; 0% = ACh EC20, 100% = maximal ACh; in the data active = activation above about 19%, passing the limit was not always enough
Numbers stand for hits; i = inactive. Sampled rows, rich in hits. Any-hit rate of the full collection: about 2.4%.

SMILES	M1 PAM parental	M1 ag parental	M1 antag	CHO-K1 Ca antag	CHRM1 agonist	M1 PAM
CCN(C[C@H]1N[C@@](Cc2ccccc2)(C(=O)OC)[C@H]2C(=O)N(C)C(=O)[C@@H]12)C(=O)c1ccc(F)cc1	i	i	i	i	i	i
CCC(c1nnnn1-c1ccc2c(c1)OCCO2)N1CCN(C/C=C/c2ccccc2)CC1 (stereo unspecified)	i	i	i	i	i	i
CCOC(=O)N1CCN(c2ncnc3c2[nH]c2ccc(OC)cc23)CC1	i	i	i	i	i	i
NC(=O)c1cc2ccc(O)cc2oc1=Nc1ccccc1	i	i	i	24	i	i
CCc1nc2ccc(C(=O)N(CC)CCN(C)C)cn2c1N(C)CCCc1ccccc1	i	i	52	i	i	i
COc1cc(/C=N/n2c(=S)[nH]nc(C)c2=O)cc([N+](=O)[O-])c1O	i	i	i	25	i	i
O=C(NCCCN1CCc2ccccc2C1)Nc1ccc(Cl)cc1	i	i	i	i	i	i
O=C1CSc2ccc(S(=O)(=O)NCc3ccc(F)cc3)cc2N1	i	i	i	i	i	i
O=C1CCC/C(=N/NC(=O)c2ccc(CN3c4cccc5cccc(c45)S3(=O)=O)cc2)C1	i	i	i	i	19	i
CC1(C)C(C=C(Cl)Cl)C1C(=O)N1CCN(Cc2ccccc2)CC1 (stereo unspecified)	i	i	42	i	i	i
Cc1ccccc1C(=O)NNS(=O)(=O)c1ccc(F)cc1	i	i	i	24	i	i
CCn1ccnc1CN1CCc2c([nH]c3ccccc23)C1CC(C)C (stereo unspecified)	i	i	i	i	i	i
Cc1csc(NC(=O)CSc2nnc(-c3ccoc3C)o2)n1	i	i	i	i	i	i
CCOc1cc(/C=N/n2cnnc2)ccc1OC(=O)c1cccc([N+](=O)[O-])c1	i	i	i	31.1	i	i
CCC1CCCCN1CCCNC(=O)Cn1ncc2c(C)n(Cc3ccccc3Cl)c(C)c2c1=O (stereo unspecified)	i	i	44.4	i	i	i
OC1CCC(Nc2ccn3nc(-c4cccc(OCc5ccccc5)c4)cc3n2)CC1 (stereo unspecified)	i	i	i	29	i	i
O=C(CN(c1ccc(F)cc1)S(=O)(=O)c1ccc2c(c1)OCCO2)NCc1cccnc1	i	i	i	i	i	i
O=C(CSc1cccc[n+]1[O-])NC(=O)c1ccc(OC(F)F)cc1	i	i	i	i	i	i
Nc1c(C(=O)Nc2nccs2)sc2nc(-c3cccs3)cc(C(F)(F)F)c12	i	26.6	36.8	38.1	28.4	i
O=C(NC(=S)NNC(=O)c1cccs1)c1ccccc1	i	i	i	i	i	i
CCNc1nc(Oc2ccc(=O)n(-c3ccccc3)n2)nc(N(C)C)n1	i	i	i	i	i	i
O=C1/C(=C\c2cccnc2)Sc2ccccc21	i	i	i	i	19	i
N#Cc1cc(C(=O)c2ccccc2O)cn(-c2nccs2)c1=O	i	72	i	25	45	i
Cc1nn(Cc2ccc(Cl)c(Cl)c2)c(C)c1NC(=O)c1cc(CC(C)C)on1	i	i	29	i	i	i
CCCCN(C(=O)c1ccc(Cl)cc1)C1CC2CCC(C1)N2C (stereo unspecified)	i	i	28.3	i	i	i
SMILES	M1 PAM parental	M1 ag parental	M1 antag	CHO-K1 Ca antag	CHRM1 agonist	M1 PAM
CSc1cccc(NC(=O)N2CCCC(CNS(=O)(=O)Cc3ccccc3)C2)c1 (stereo unspecified)	i	i	i	i	i	i
COc1ccc(CNC(=O)C2CCN(S(=O)(=O)c3ccc4c(c3)NC(=O)CO4)CC2)cc1	i	i	i	i	i	i
COc1ccccc1NS(=O)(=O)c1cccc(C(=O)NN=C2CCCCCC2)c1	i	i	i	i	i	i
CCN1C(=O)/C(=C/c2ccc(N3CCCC3)cc2)NC1=S	i	57	56	49	57	i
Cc1ccc(OCCn2cc(/C(N)=N/O)c3ccccc32)cc1C	i	i	i	28	i	i
CCC(=O)c1ccccc1OCCCN1CCC(Cc2ccccc2)CC1	i	i	92.3	i	i	i
c1ccc(COc2ccc(OCCN3CCCC3)cc2)cc1	i	i	i	i	i	i
CC(=O)CCc1ccc(OCCCCN2CCC(Cc3ccccc3)CC2)cc1	i	i	60.0	i	i	i
N#Cc1cn(CCOC(=O)c2cccc(C(F)(F)F)c2)c(=O)[nH]c1=O	i	i	i	37	i	i
O=C(O)c1c2c(nc3ccc(Cl)cc13)CCC2	i	i	i	i	i	i
Cc1ccc(NS(=O)(=O)c2ccc(C(=O)OCC(=O)N3CCCCC3)cc2)cc1	i	i	i	i	i	i
O=C(O)c1ccc(N=Cc2c(O)ccc3oc4c(c23)CCCC4)cc1	i	i	i	i	i	i
CCc1ccccc1NC(=O)N1CCc2ccccc2C1	i	19.2	i	i	i	i
CCCS(=O)(=O)c1nc(S(=O)(=O)c2ccc(C)cc2)c(N2CCc3ccccc3C2)s1	i	i	i	i	i	i
Cc1cc(C)c2cc(CN(CCCN(C)C)C(=S)NCc3ccccc3)c(=O)[nH]c2c1	i	i	i	i	i	i
COc1cccc(C(CC(=O)O)NS(=O)(=O)c2ccc3c(c2)N(C(C)=O)CC(C)O3)c1 (stereo unspecified)	i	i	i	i	i	i
COc1ccc(-c2coc3c(C(=O)Nc4cc(OC)c(OC)c(OC)c4)cccc23)c(C)c1	i	i	45	i	i	i
CC(=O)c1sc(NC(=O)c2cccc(N3C(=O)CCC3=O)c2)nc1-c1ccccc1	i	i	i	i	i	i
Cc1cc2ccc3ccccc3c2cc1CN(C)C	i	i	i	i	i	i
c1ccc(CCNc2nc(-c3ccncc3)nc3ccccc23)cc1	i	i	35	i	i	i
Cc1ccc(NC(=S)NC(=O)Cc2ccccc2)c(O)c1	i	i	i	i	17.9	i
FC(F)(F)c1ccc2c(c1)n(Cc1ccccc1)c1[n+]2CCCCC1	i	i	49.1	i	i	i
O=S(=O)(NC1CCN(Cc2ccccc2)CC1)c1ccc(Cl)cc1	i	i	51.9	i	i	i
Cc1c(C(=O)NCc2ccc([N+](=O)[O-])cc2)sc(=O)n1Cc1ccc2c(c1)OCO2	i	i	i	i	19	i
O=[N+]([O-])c1ccc(N/N=C2\CC3CC=CC23)c([N+](=O)[O-])c1 (stereo unspecified)	i	i	i	i	i	i
C=CCC1NS(=O)(=O)OC(CCCC)C1O (stereo unspecified)	i	i	i	i	i	i
CCOC(=O)C1=C(C)N(C)C(C)=C(C(=O)OCC)C1c1ccc(C(=O)OC)cc1	i	i	52.9	i	i	i

Screens: PubChem BioAssay, The Scripps Research Institute Molecular Screening Center
